Where “and” joins values, the source holds several entries; their conditions need not be identical. Equal values may be shown once. Among all 5,500 compounds or so, about 2,000 (36%) were called active. Another 18% or so got no clear call; they are omitted. Rule as the data show it: active = normalized growth mostly below about 0.91 (no sharp cut-off); inconclusive = no clear call, values can overlap the other calls; inactive = mostly above about 0.92. Some of the results follow.
Assay: chemical genetic growth profiling, strain panel (AID 1159580);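 also: tested at 20 µM; growth read once vehicle control cultures reached saturation at 30 °C; 1 = growth at the plate median or of vehicle wells; lower values mean less growth of the strain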
Conditions: S. cerevisiae deletion strains, growth OD
[1] = locus YAL013W, strain DEP1, active compounds read low
[2] = locus YGR229C, strain SMI1, active compounds read low
[3] = locus YJR075W, strain HOC1, active compounds read low
[4] = locus YMR263W, strain SAP30, active compounds read low
[5] = locus YMR307W, strain GAS1, active compounds read low
[6] = locus YNL153C, strain GIM3, active compounds read low
[7] = locus YNL322C, strain KRE1, active compounds read low
[8] = locus YPL055C, strain LGE1, active compounds read low
[9] = locus YAL040C, strain CLN3, active compounds read low
[10] = locus YCL061C, strain MRC1 (second series), active compounds read low
[11] = locus YDR150W, strain NUM1, active compounds read low
[12] = locus YDR363W, strain ESC2, active compounds read low
[13] = locus YER002W, strain NOP16, active compounds read low
[14] = locus YGR078C, strain PAC10, active compounds read low
[15] = locus YNL175C, strain NOP13, active compounds read low
[16] = locus YNL197C, strain WHI3, active compounds read low
[17] = locus YNL224C, strain SQS1, active compounds read low
[18] = locus YOR083W, strain WHI5 (second series), active compounds read low
[19] = locus YPL241C, strain CIN2, active compounds read low

Measured: normalized growth

CNC[C@@H](O)c1ccc(O)c(O)c1
inactive: [1] 0.993 | locus YAL021C, strain ccr4, active compounds read low 1 | locus YAL026C, strain drs2, active compounds read low 0.984 | locus YAL030W, strain snc1, active compounds read low 1 | locus YBL061C, strain skt5, active compounds read low 1 | locus YBR009C, strain hhf1, active compounds read low 0.997 | locus YBR021W, strain FUR4, active compounds read low 1.02 | locus YBR023C, strain chs3, active compounds read low 1.01 | locus YBR171W, strain sec66, active compounds read low 1 | locus YBR229C, strain ROT2, active compounds read low 0.96 | locus YBR231C, strain swc5, active compounds read low 0.991 | locus YBR279W, strain paf1, active compounds read low 1 | locus YCL011C, strain gbp2, active compounds read low 1.02 | locus YCL016C, strain dcc1, active compounds read low 1.02 | locus YCL029C, strain bik1, active compounds read low 0.984 | locus YCL061C, strain MRC1, active compounds read low 1.01 | locus YCL069W, strain vba3, active compounds read low 1.01 | locus YCR088W, strain abp1, active compounds read low 1.01 | locus YDL005C, strain med2, active compounds read low 0.997 | locus YDL035C, strain GPR1, active compounds read low 0.981 | locus YDL040C, strain nat1, active compounds read low 1 | locus YDL074C, strain BRE1, active compounds read low 0.984 | locus YDL101C, strain DUN1, active compounds read low 0.986 | locus YDL185W, strain tfp1, active compounds read low 0.966 | locus YDL192W, strain arf1, active compounds read low 0.979 | locus YDR001C, strain nth1, active compounds read low 1.01 | locus YDR069C, strain doa4, active compounds read low 0.989 | locus YDR101C, strain arx1, active compounds read low 0.982 | locus YDR137W, strain rgp1, active compounds read low 1.03 | locus YDR159W, strain sac3, active compounds read low 1 | locus YDR162C, strain NBP2, active compounds read low 0.977 | locus YDR195W, strain ref2 0.989 | locus YDR297W, strain sur2, active compounds read low 0.995 | locus YDR318W, strain mcm21, active compounds read low 0.983 | locus YDR334W, strain swr1, active compounds read low 0.993 | locus YDR335W, strain msn5, active compounds read low 1 | locus YDR388W, active compounds read low 0.99 | locus YDR392W, strain spt3, active compounds read low 0.93 | locus YDR502C, strain sam2, active compounds read low 0.996 | locus YEL003W, strain gim4, active compounds read low 1 | locus YEL037C, strain rad23, active compounds read low 1 | locus YEL061C, strain CIN8 (second series), active compounds read low 1.01 | locus YEL061C, strain CIN8, active compounds read low 0.978 | locus YER015W, strain faa2, active compounds read low 1.01 | locus YER016W, strain bim1, active compounds read low 1.01 | locus YER110C, active compounds read low 0.984 | locus YER111C, strain swi4, active compounds read low 1.02 | locus YER155C, strain BEM2 (second series), active compounds read low 0.988 | locus YER155C, strain BEM2, active compounds read low 1 | locus YER167W, strain BCK2, active compounds read low 1.01 | locus YFR010W, strain ubp6, active compounds read low 0.993 | locus YGL078C, strain dbp3, active compounds read low 0.993 | locus YGL086W, strain mad1, active compounds read low 0.977 | locus YGL167C, strain pmr1, active compounds read low 1 | locus YGL173C, strain kem1, active compounds read low 1 | locus YGL227W, strain vid30, active compounds read low 1 | locus YGL240W, strain doc1, active compounds read low 0.989 | locus YGL248W, strain PDE1, active compounds read low 1 | locus YGL253W, strain hxk2, active compounds read low 1.01 | locus YGR135W, strain pre9, active compounds read low 1.04 | [2] 0.99 | locus YGR252W, strain gcn5, active compounds read low 1.02 | locus YHR013C, strain ard1, active compounds read low 1.04 | locus YHR027C, strain rpn1, active compounds read low 1.01 | locus YHR030C, strain SLT2, active compounds read low 0.999 and 1.05 | locus YHR079C, strain IRE1 (second series), active compounds read low 0.951 | locus YHR079C, strain IRE1, active compounds read low 1.04 | locus YHR094C, strain hxt1, active compounds read low 0.977 | locus YHR129C, strain ARP1, active compounds read low 0.999 | locus YHR142W, strain chs7, active compounds read low 1.02 | locus YHR200W, strain rpn10, active compounds read low 0.97 | locus YIL066C, strain RNR3, active compounds read low 0.986 | locus YIL073C, strain SPO22, active compounds read low 1.02 | locus YIL125W, strain kgd1, active compounds read low 0.983 | locus YIR030C, strain dcg1, active compounds read low 0.999 | locus YJL092W, strain hpr5, active compounds read low 1.01 | locus YJL095W, strain BCK1 (second series), active compounds read low 1.01 | locus YJL095W, strain BCK1, active compounds read low 1.03 and 1.07 | locus YJL115W, strain asf1, active compounds read low 0.996 | locus YJL129C, strain trk1, active compounds read low 1 | locus YJL134W, strain LCB3, active compounds read low 0.993 | locus YJL154C, strain vps35, active compounds read low 1 | locus YJL164C, strain tpk1, active compounds read low 0.995 | locus YJL166W, strain qcr8, active compounds read low 1.01 | locus YJL168C, strain set2, active compounds read low 0.987 | locus YJL187C, strain SWE1 (second series), active compounds read low 0.981 | locus YJL187C, strain SWE1, active compounds read low 1 | locus YJR043C, strain POL32, active compounds read low 0.978 | locus YJR066W, strain TOR1, active compounds read low 0.985 | [3] 0.994 | locus YKL009W, strain mrt4, active compounds read low 0.986 | locus YKL068W, active compounds read low 0.977 | locus YKL085W, strain MDH1 (second series), active compounds read low 0.996 | locus YKL085W, strain MDH1, active compounds read low 0.996 | locus YKL160W, strain elf1, active compounds read low 1.03 | locus YKR001C, strain vps1, active compounds read low 0.982 | locus YKR026C, strain gcn3, active compounds read low 1 | locus YKR091W, strain srl3, active compounds read low 1.01 | locus YLL001W, strain dnm1, active compounds read low 1.01 | locus YLL026W, active compounds read low 1 | locus YLL041C, strain sdh2, active compounds read low 1 | locus YLR027C, strain aat2, active compounds read low 1 | locus YLR039C, strain RIC1, active compounds read low 1.03 | locus YLR058C, strain SHM2, active compounds read low 0.984 | locus YLR102C, strain apc9, active compounds read low 0.968 | locus YLR113W, strain HOG1, active compounds read low 1.08 | locus YLR221C, strain rsa3, active compounds read low 1.02 | locus YLR258W, strain gsy2, active compounds read low 1.02 | locus YLR262C, strain YPT6 (second series), active compounds read low 1 | locus YLR262C, strain YPT6, active compounds read low 0.947 | locus YLR268W, strain sec22, active compounds read low 0.972 | locus YLR320W, strain mms22, active compounds read low 1.03 | locus YLR330W, strain CHS5, active compounds read low 0.992 | locus YLR342W, strain FKS1 (second series), active compounds read low 0.999 | locus YLR342W, strain FKS1, active compounds read low 1.01 | locus YLR357W, strain rsc2, active compounds read low 0.957 | locus YLR370C, strain arc18, active compounds read low 1.01 | locus YLR371W, strain rom2, active compounds read low 0.983 | locus YLR384C, strain iki3, active compounds read low 0.999 | locus YLR418C, strain cdc73, active compounds read low 0.996 | locus YML016C, strain PPZ1, active compounds read low 0.994 | locus YML032C, strain rad52, active compounds read low 0.997 | locus YML120C, strain ndi1, active compounds read low 1.03 | locus YML124C, strain tub3, active compounds read low 0.983 | locus YMR058W, strain fet3, active compounds read low 1 | locus YMR078C, strain ctf18, active compounds read low 0.99 | locus YMR125W, strain sto1, active compounds read low 0.991 | locus YMR129W, active compounds read low 1.01 | locus YMR205C, strain PFK2, active compounds read low 1.04 | locus YMR223W, strain ubp8, active compounds read low 1.02 | locus YMR231W, strain pep5, active compounds read low 0.999 | [4] 0.995 | [5] 1.05 | locus YNL067W, strain RPL9B, active compounds read low 0.992 | locus YNL071W, strain lat1, active compounds read low 1.02 | [6] 0.993 | locus YNL183C, strain NPR1, active compounds read low 0.99 | locus YNL209W, strain ssb2, active compounds read low 1 | locus YNL233W, strain BNI4, active compounds read low 0.999 | locus YNL248C, strain rpa49, active compounds read low 1.02 | locus YNL250W, strain rad50, active compounds read low 0.96 | locus YNL271C, strain bni1, active compounds read low 0.988 | locus YNL298W, strain CLA4, active compounds read low 0.979 | locus YNL307C, strain MCK1, active compounds read low 0.905 | locus YNL322C, strain KRE1 (second series), active compounds read low 1.02 | [7] 1 | locus YNR049C, strain mso1, active compounds read low 1 | locus YNR052C, strain pop2, active compounds read low 0.984 | locus YOL012C, strain htz1 0.8 | locus YOL147C, strain pex11, active compounds read low 0.989 | locus YOR001W, strain rrp6, active compounds read low 1.01 | locus YOR061W, strain CKA2, active compounds read low 0.967 | locus YOR069W, strain VPS5, active compounds read low 0.991 | locus YOR070C, strain gyp1, active compounds read low 1 | locus YOR080W, strain dia2, active compounds read low 0.997 | locus YOR083W, strain WHI5, active compounds read low 1.03 | locus YOR106W, strain vam3, active compounds read low 1.02 | locus YOR136W, strain idh2, active compounds read low 0.965 | locus YOR144C, strain elg1, active compounds read low 0.986 | locus YOR184W, strain ser1, active compounds read low 0.982 | locus YOR231W, strain MKK1, active compounds read low 1.07 | locus YOR265W, strain rbl2, active compounds read low 1 | locus YOR270C, strain vph1, active compounds read low 1.05 | locus YOR290C, strain snf2, active compounds read low 0.955 | locus YOR316C, strain cot1, active compounds read low 0.966 | locus YPL051W, strain arl3, active compounds read low 0.998 | [8] 1.02 | locus YPL078C, strain atp4, active compounds read low 1.01 | locus YPL106C, strain sse1, active compounds read low 0.984 | locus YPL240C, strain hsp82, active compounds read low 1.01 | locus YPL256C, strain CLN2, active compounds read low 1.03 | locus YPR119W, strain clb2, active compounds read low 0.968 | locus YPR141C, strain kar3, active compounds read low 0.975 | locus YPR163C, strain tif3, active compounds read low 0.986 | locus YPR167C, strain met16, active compounds read low 0.989 | strain wtn01, active compounds read low 1

CC(C)NC[C@@H](O)c1ccc(O)c(O)c1
active: [3] 1.12 [resistant] | [5] 1.1 [resistant]
inactive: [1] 0.974 | [9] 1.03 | [10] 0.996 | [11] 1 | [12] 1 | [13] 0.984 | [14] 0.99 | [15] 0.984 | [16] 0.985 | [17] 0.997 | [7] 1.01 | [18] 1.04 | [19] 0.998

NCC(O)c1ccc(O)c(O)c1 (configuration not stated)
inactive: [9] 1.01 and 1.02 | [10] 0.998 | [12] 0.991 | [13] 1.02 and 0.999 | [14] 1 | [3] 1.02 | [4] 1.01 | [5] 1.02 | [6] 1.01 | [15] 0.999 and 1.01 | [16] 0.995 and 1.01 | [17] 0.987 and 0.982 | [7] 0.997 and 1.02 | [18] 0.98 and 0.991 | [8] 1 | [19] 1.01

COc1cc(C(O)CN)ccc1O (configuration not stated)
inactive: [9] 1.01 | [10] 1.01 | [12] 1.02 | [13] 1.04 | [2] 1.01 | [4] 1.01 | [15] 1.02 | [16] 1.01 | [17] 1 | [18] 1.01 | [19] 1

CNC[C@H](O)c1ccc(O)c(O)c1
inactive: [1] 1.01 | [9] 1.04 | [10] 1 | [11] 1 | [12] 0.993 | [13] 1.01 | [14] 1.02 | [3] 1 | [15] 1.01 | [16] 1.01 | [17] 1.01 | [7] 0.997 | [18] 1.02 | [19] 1

Source: PubChem BioAssay AID1159580 (chemical genetic matrix, 2015)
